PubChem BioAssay (Tox21)
Several values for one entry are separate records, joined by “and”; a condition that tells them apart may be missing. Equal values may be shown once. Results filed as inconclusive are left out. Activity calls are given as the source filed them. Calls come from the whole dose curve; as a rule, active = well fitted cell-killing curve with a large enough effect in the repeat runs; inconclusive = weak or mixed curves, or effect the other way; inactive = flat fitted curve, though single readings scatter.

assay: qHTS assay to identify small molecule agonists of the sonic hedgehog signaling (Shh) pathway - cell viability counter screen (AID 1259366); conditions: NIH/3T3 Gli1-Luc viability, CellTiter-Fluor, 24 h; series mostly up to 92.4 µM; viability change, negative = cytotoxic: at the top concentration; note: nearly all actives have a fitted effect of over 50% in size
Excerpt: National Center for Advancing Translational Sciences [NCATS]
NIH Chemical Genomics Center [NCGC]
U.S. Environmental Protection Agency [EPA]
National Institutes of Environmental Health Sciences [NIEHS]
National Toxicology Program [NTP]
U.S. Food and Drug Administration [FDA]
The sonic hedgehog (Shh) pathway is essential for normal embryonic development. Dysregulation of the Shh pathway can cause severe developmental defects in organs. Therefore chemicals that interfere with the pathway are potential developmental toxicants. A cell line designated 3T3Gli1-Luc (DMB/OARSA/CFSAN/FDA, Laurel, MD), a NIH/3T3 derived clone containing stably integrated Gli1-Luc reporter is used to detect chemical interference of the Shh pathway, by changes in the expression of the firefly Luc gene under the control of the Gli1 transcriptional response element. This cell line was used to screen Tox21 libraries for identifying and prioritizing the potential developmental toxicants that interfere Shh pathway. The cytotoxicity of the compounds was tested in parallel by measuring the cell viability using CellTiter-Fluor assay system (Promega, Madison, WI) in the same wells.
Tox21 Assay Protocol Summary:
3T3 Gli1-Luc cells were dispensed at 2,000 per well in 5uL of culture medium into white solid bottom 1536-well plates (Greiner Bio-One, Monroe, NC) using a Multidrop Combi (Thermo Scientific, Waltham, MA) dispenser. The assay plates were incubated at 37 C and 5% CO2 for 4hr, and then 23nL of compounds dissolved in DMSO and positive control were transferred using a Pintool station (Wako, San Diego, CA). The assay plates were incubated at 37C and 5% CO2 for 24hr. For viability read, after 23hr of compound treatment, 1uL of CellTiter-Fluor reagent (Promega Corporation, Madison, WI) was added to each well of the assay plates using Flying Reagent Dispenser (FRD, Aurora Discovery, San Diego, CA) and incubated the assay plates at 37C for 1hr. The fluorescence signal was quantified using a ViewLux plate reader (Perkin Elmer, Shelton, CT).
% is set by controls: 0 for no effect and ±100 for the full control effect; potency is the fitted concentration of half-maximal effect.

Structure (SMILES) | Potency | viability change, negative = cytotoxic
Cc1cc(C2(c3cc(C)c(O)cc3C)OS(=O)(=O)c3ccccc32)c(C)cc1O | 24.3 µM (active) and 12.2 µM (active) | –
CC(=O)OCC1=C(C(=O)O)N2C(=O)[C@@H](NC(=O)Cc3cccs3)[C@H]2SC1 | – | 2.72% [at 42.5 µM] (inactive)
C=CC(=O)OCCCCCCCC | – | 0.695% (inactive)
CC(C)(C)NCC(O)c1cc(O)cc(O)c1 (stereo not given) | – | -5.07% [at 42.5 µM] (inactive)
CCCCC/C=C/CC1CC(=O)OC1=O (stereo not given) | – | 2.15% (inactive)
CC1=C(C=O)C(C)(C)CC=C1 | – | 1.17% (inactive)
CC(=O)OCCOCCOCCOC(C)=O | inactive | –
O=S(=O)(O)c1ccc2nc(-c3ccccc3)[nH]c2c1 | inactive | –
CC(=O)CC(=O)Nc1ccc2[nH]c(=O)[nH]c2c1 | – | 3.2% (inactive)
CCC(=O)/C=C/C1C(C)=CCCC1(C)C (stereo not given) | inactive | –
Cc1ccnc2c1NC(=O)c1cccnc1N2C1CC1 | inactive | –
NNCCc1ccccc1 | inactive | –
CCCNC(C)C(=O)Nc1ccccc1C (stereo not given) | – | 2.45% [at 42.5 µM] (inactive)
CC(=O)N[C@@H](CS)C(=O)O | inactive | –
O=C(O)CCc1ccccc1 | – | 11.7% (inactive)
COc1ccc(COC(C)=O)cc1 | inactive | –
C/C=C/c1ccc(OCC)c(O)c1 | inactive | –
Cc1ccc(S(=O)(=O)Oc2ccc(N=Nc3ccc(-c4ccc(N=Nc5c(O)ccc6cc(S(=O)(=O)O)cc(S(=O)(=O)O)c56)c(C)c4)cc3C)cc2)cc1 | 24.4 µM (active) and 15.9 µM (active) | –
CC(COc1ccccc1)N(CCCl)Cc1ccccc1 (stereo not given) | inactive | –
CC(C)CCOCc1ccccc1 | – | 4.59% (inactive)

Structure (SMILES) | Potency | viability change, negative = cytotoxic
CC(C)CCCCCCc1ccc(O)cc1 | 62.2 µM (active) | –
O=C(O)c1cn(-c2ccc(F)cc2)c2cc(N3CCNCC3)c(F)cc2c1=O | inactive | –
CCCCCCCCCCCCCC[P+](CCCC)(CCCC)CCCC | 27.1 µM (active) | –
CCCCCCCCCCCCCCCCCl | – | 0.0419% [at 19 µM] (inactive)
CCCCCC(=O)O[C@]1(C(C)=O)CC[C@H]2[C@@H]3CCC4=CC(=O)CC[C@]4(C)[C@H]3CC[C@@]21C | – | -18% [at 42.5 µM] (inactive)
CC(C)(O)CCC(C)(C)O | – | 1.19% (inactive)
Cc1cccc(O)c1C | inactive | –
O=C(O)CP(=O)(O)O | – | -1.96% [at 42.5 µM] (inactive)
CCC[C@H](N[C@@H](C)C(=O)N1[C@H](C(=O)O)C[C@@H]2CCCC[C@@H]21)C(=O)OCC | inactive | –
O=C(Nc1ccccc1SSc1ccccc1NC(=O)c1ccccc1)c1ccccc1 | 13.8 µM (active) and 13.7 µM (active) | –
CC[C@]1(O)C[C@@H]2CN(CCc3c([nH]c4ccccc34)[C@@](C(=O)OC)(c3cc4c(cc3OC)N(C)[C@H]3[C@@](O)(C(=O)OC)[C@H](OC(C)=O)[C@]5(CC)C=CCN6CC[C@]43[C@@H]65)C2)C1 | 11.9 µM (active) | –
NC12CC3CC(CC(C3)C1)C2 | – | -20.1% [at 42.5 µM] (inactive)
c1ccc2cc3c(ccc4ccccc43)cc2c1 | inactive | –
c1ccc2c(c1)CCCC2C1=NCCN1 (stereo not given) | – | 7.32% [at 42.5 µM] (inactive)
c1cc(C(c2ccc(OCC3CO3)cc2)C(c2ccc(OCC3CO3)cc2)c2ccc(OCC3CO3)cc2)ccc1OCC1CO1 (stereo not given) | inactive | –
CC(=O)O[C@]1(C(C)=O)CC[C@H]2[C@@H]3C[C@H](C)C4=CC(=O)CC[C@]4(C)[C@H]3CC[C@@]21C | inactive | –
CC(=O)C1=C(C)[C@@H]2C[C@@]3(C1)[C@H](C)CC[C@H]3C2(C)C | inactive | –
Cc1scc2c1N(C(=O)CN1CCN(C)CC1)c1ccccc1NC2=O | – | -9.62% [at 42.5 µM] (inactive)
COC(=O)c1cccc(C(=O)OC)c1 | inactive | –
O | inactive | –
